Reference: PubChem BioAssay
The source made the active and inactive calls.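 Rule for the calls: active = inhibition above 50%; inactive = the rest.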

Assay: HepG2 cytotoxicity, primary screen, cytotoxicity control for P. falciparum antimalarial project, cell-based, ATP luminescence (AID 2303);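 note: 0% = DMSO wells and 100% = digitonin-killed cells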
Settings: HepG2 viability, 24-48 h, at 10 µM, active compounds read high

**Q.** With `Cn1nc(-c2ccc(NC(=O)Nc3ccc4ccccc4c3)c(F)c2)c2cnc(NCCN3CCOCC3)nc21` as the compound, how does the inhibition read?
**A.** 62% (active)

**Q.** For `CCNC(=O)Nc1ccc(-c2cnc(N)c(-c3nc4ccc(OC)cc4[nH]3)c2)cc1`, which inhibition is on record?
**A.** 51% (active)

**Q.** Which inhibition does the source give for `CC(C)(CN)c1nc(-c2ccc(Br)c(O)c2)c(-c2ccncc2)[nH]1` here?
**A.** 31% (inactive)

**Q.** With `Oc1cc(-c2nc(-c3ccccc3)[nH]c2-c2ccncc2)ccc1Cl` as the compound, how does the inhibition read?
**A.** 64% (active)

**Q.** Which inhibition does the source give for `CC(C)(NCc1ncc[nH]1)c1nc(-c2ccc(Cl)c(O)c2)c(-c2ccncc2)[nH]1` here?
**A.** 42% (inactive)

**Q.** For `CN1CCC(NC(=O)c2cccc(Nc3cc(Nc4cccc(Br)c4)ncn3)c2)CC1`, which inhibition is on record?
**A.** 25% (inactive)

**Q.** For `Cn1cnc2c(Nc3ccncc3)nc(-c3ccc4c(c3)OCO4)nc21`, which inhibition is on record?
**A.** 19% (inactive)

**Q.** For `CC(C)(CNC(=O)C1CCN(Cc2ccc(Cl)cc2)CC1)c1nc(-c2ccc(Cl)c(O)c2)c(-c2ccncc2)[nH]1`, which inhibition is on record?
**A.** 36% (inactive)

**Q.** For `CS(=O)(=O)Cc1ccc(Nc2ncc(Cl)c(Nc3cccnc3C(N)=O)n2)cc1`, which inhibition is on record?
**A.** 54% (active)

**Q.** With `Nc1ncc(-c2cccc(F)c2)cc1-c1nc2ccc(F)cc2[nH]1` as the compound, how does the inhibition read?
**A.** 54% (active)

**Q.** With `CN(c1ccc(NC(=O)Nc2cccc(Cl)c2)cc1)c1ccnc(N)n1` as the compound, how does the inhibition read?
**A.** 75% (active)

**Q.** With `CC(=O)Nc1nc(C)c(-c2csc(Nc3ccc(Cl)cc3)n2)s1` as the compound, how does the inhibition read?
**A.** 14% (inactive)

**Q.** For `CN(C)CCOc1ccc(-c2cc(-c3ccc(Cl)c(O)c3)c(-c3ccnc(N)n3)o2)cc1`, which inhibition is on record?
**A.** 43% (inactive)

**Q.** With `COc1c(CN2CCCC2)cccc1-c1cc2c(-c3ccc(C(=O)O)c(C(C)C)c3)ccnc2[nH]1` as the compound, how does the inhibition read?
**A.** 56% (active)

**Q.** For `NS(=O)(=O)c1cccc(Nc2nccc(-c3cnn4ncccc34)n2)c1`, which inhibition is on record?
**A.** 39% (inactive)

**Q.** Which inhibition does the source give for `CN(c1ccc2c(c1)nc(NCc1ccccc1)n2C)c1ccnc(Nc2ccc(CS(C)(=O)=O)cc2)n1` here?
**A.** 61% (active)

**Q.** Which inhibition does the source give for `CC(C)(CNC(=O)[C@H]1CCCN1)c1nc(-c2ccc(Cl)c(O)c2)c(-c2ccncc2)[nH]1` here?
**A.** -11% (inactive)

**Q.** Which inhibition does the source give for `Nc1ncc(-c2cn[nH]c2)cc1-c1nc2ccc(Cl)cc2[nH]1` here?
**A.** 46% (inactive)

**Q.** Which inhibition does the source give for `Cc1ccc(Nc2nc3cc(Nc4ccnc(Nc5cccc(CS(C)(=O)=O)c5)n4)ccc3o2)cc1` here?
**A.** 55% (active)

**Q.** For `N=C(N)c1ccc(Nc2nccc(Nc3nc(-c4ccccc4)cs3)n2)cc1`, which inhibition is on record?
**A.** 13% (inactive)

**Q.** For `N=C(N)c1ccc(Nc2nc(Nc3ccc(-c4ccccc4)cc3)ncc2[N+](=O)[O-])cc1`, which inhibition is on record?
**A.** 11% (inactive)

**Q.** Which inhibition does the source give for `CN(c1ccc(NC(=O)Nc2cc(C(F)(F)F)ccc2F)cc1)c1ccnc(NCCN2CCOCC2)n1` here?
**A.** 67% (active)

**Q.** Which inhibition does the source give for `Cc1cc(Nc2nc(Nc3cccc(Cl)c3)nc3ccccc23)n[nH]1` here?
**A.** 9% (inactive)

**Q.** With `COc1cccc(-n2ncc3c(N/N=C/c4ccc(CN(C)CCN(C)C)cc4)ncnc32)c1` as the compound, how does the inhibition read?
**A.** 29% (inactive)

**Q.** Which inhibition does the source give for `CN(c1ccc2c(c1)nc(NCc1ccc(F)cc1)n2C)c1ccnc(Nc2ccc(CS(C)(=O)=O)cc2)n1` here?
**A.** 48% (inactive)
